# The entries come from a sample that favours hits as a whole.
# ST2 IL33 inh = inhibitors of human ST2 (IL1RL1) binding to IL-33, primary screen, biochemical, AlphaLISA; inhibition, % for hits at 17 µM; hit rate 2.3% among 78,000; AlphaLISA ST2-Fc/biotin-IL-33 interaction, 1 h; Interleukin-1 receptor-like 1 (Homo sapiens), Q01638; in the data active = inhibition above about 30%
# Target sequence (Q01638 whole entry, looked up): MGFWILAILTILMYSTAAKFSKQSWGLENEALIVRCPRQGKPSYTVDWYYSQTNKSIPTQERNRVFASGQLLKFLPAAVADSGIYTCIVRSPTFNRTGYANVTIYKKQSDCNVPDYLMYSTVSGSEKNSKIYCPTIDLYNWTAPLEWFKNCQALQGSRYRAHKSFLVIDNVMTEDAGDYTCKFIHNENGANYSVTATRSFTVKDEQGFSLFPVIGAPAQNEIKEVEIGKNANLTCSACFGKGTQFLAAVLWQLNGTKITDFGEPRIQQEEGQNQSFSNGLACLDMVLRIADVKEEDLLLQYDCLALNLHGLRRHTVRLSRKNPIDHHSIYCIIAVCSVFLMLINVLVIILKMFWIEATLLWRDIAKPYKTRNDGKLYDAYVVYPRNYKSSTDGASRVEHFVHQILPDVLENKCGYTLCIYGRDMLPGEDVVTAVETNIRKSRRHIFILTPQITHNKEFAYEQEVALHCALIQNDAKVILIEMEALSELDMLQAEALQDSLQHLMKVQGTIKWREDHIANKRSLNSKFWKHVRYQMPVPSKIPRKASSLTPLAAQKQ
# Starred values were filed as active, the others as inactive; i = inactive.
SMILES,ST2 IL33 inh
CCNC(=O)NC[C@H]1C[C@@H]2CCN1C[C@@H]2c1cc(-c2cccs2)nn1C,i
O=C(Cc1ccc(-n2c(=O)[nH]c3ccsc3c2=O)cc1)N1CCN(C2CCCCC2)CC1,i
COc1ccccc1N1CCN(Cc2cccc(Cl)c2)CC1,i
N#Cc1cccc(-c2ccc3n(c2=O)C[C@H]2C[C@@H]3CN(C(=O)C3CCCCC3)C2)c1,i
CN1CCc2nc(N)c(C#N)c(-c3ccc(Br)cc3)c2C1,34.0%*
Cc1ccccc1N1CCN(Cc2ccc(N(C)C)cc2)CC1,45.0%*
CN1CCN(Cc2ccc(F)c(Br)c2)CC1,i
Clc1ccc(CN2CCN(c3ccccc3)CC2)c(Cl)c1,91.0%*
Cc1ccc(NC(=O)CN2C(=O)C(C)N=C(c3ccccc3)c3ccccc32)c(Cl)c1 (stereo not drawn),i
C[Se]C[C@H](N)C(=O)O,i
O=C(NC1(C(F)(F)F)Oc2cc(Cl)c(Cl)cc2O1)N1CCC2(CC1)OCCO2,i
COc1ccccc1NC(=O)N1C[C@@H]2C[C@H](C1)c1c(-c3cncnc3)ccc(=O)n1C2,i
Cc1cccnc1CC(C)N(C)Cc1cccs1 (stereo not drawn),i
CSc1ccc(-c2ccc3n(c2=O)C[C@H]2C[C@@H]3CN(C(=O)c3cccs3)C2)cc1,i
Cc1ccccc1N1CCN(Cc2ccc(Cl)cc2)CC1,i
Fc1ccc(N2CCN(Cc3ccc(F)c(Br)c3)CC2)cc1,i
O=[N+]([O-])c1cccc(CN2CCN(c3ccc(Cl)cc3)CC2)c1,47.0%*
O=C(NCCSc1ccccn1)C1CC2(CCNCC2)CN1 (stereo not drawn),i
Cc1ccc(S(=O)(=O)NC[C@H]2C[C@@H]3CCN2C[C@@H]3CN2CCN(C)CC2)cc1,i
O=C(Nc1ccc2c(c1)OCO2)c1cccn(Cc2cccc(C(F)(F)F)c2)c1=O,i

# Source: PubChem BioAssay
